Unmarked numbers belong to inactive results. How the calls were made is not given here.
Each compound was assayed against Pantothenate synthetase (Mycobacterium tuberculosis (strain ATCC 25618 / H37Rv)) (UniProt P9WIL5) (assay: Recombinant Mtb pantothenate synthetase (PanC) inhibitors, coupled enzyme, confirmatory (AID 375;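 further: 0% = full reaction with vehicle and 100% = no enzyme background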)). Details: coupled enzyme assay; at 10 µM, hits give high values.
Sequence of Pantothenate synthetase (Mycobacterium tuberculosis (strain ATCC 25618 / H37Rv)) (P9WIL5 whole entry, looked up): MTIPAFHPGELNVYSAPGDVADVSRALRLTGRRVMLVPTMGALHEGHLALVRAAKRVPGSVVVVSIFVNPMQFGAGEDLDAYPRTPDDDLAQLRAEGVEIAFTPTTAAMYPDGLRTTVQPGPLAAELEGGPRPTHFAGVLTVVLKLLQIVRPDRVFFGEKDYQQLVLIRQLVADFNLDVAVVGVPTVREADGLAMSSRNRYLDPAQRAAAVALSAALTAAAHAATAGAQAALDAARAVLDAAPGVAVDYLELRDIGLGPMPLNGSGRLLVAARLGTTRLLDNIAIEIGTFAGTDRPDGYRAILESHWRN

SMILES	inhibition
O=C(/C=N/O)NCc1ccncc1	1%
O=C(Nc1nnc(SCC(=O)N2CCCCC2)s1)C1CCCCC1	5%
C=CCn1c(-c2cccs2)nc2nc3ccccc3nc21	0%
COC(=O)c1sc(NC(=O)c2ccoc2C)nc1C	0%
CCCCCCOC(=O)C(C#N)c1nc2ccccc2nc1N1CCCCC1 (stereo not given)	0%
Cc1nnc(SCCCn2c(N3CCCCC3)nc3c2c(=O)[nH]c(=O)n3C)s1	0%
Cc1cc(C)n2cc(CSc3nnnn3-c3ccc(Cl)cc3)nc2n1	0%
COC(=O)c1oc2ccc(Br)cc2c1NC(=O)CN1CCN(C)CC1	5%
CCOC(=O)N1CCC(NC(=O)Cn2ncc3c4ccccc4n(C)c3c2=O)CC1	5%
Cc1ccccc1-n1c(=O)cc(N2CCN(C(=O)c3ccco3)CC2)[nH]c1=O	0%
O=C(O)C1C2CCC(C2)C1C(=O)NCCCn1ccnc1 (stereo not given)	12%
Cn1c(=O)c(NC(=O)c2ccccc2)c2n(c1=S)CCCCC2	0%
C(#Cc1ccccc1)Cn1nnc2ccccc21	0%
O=C(CCCN1CC=C(n2c(=O)[nH]c3ccccc32)CC1)c1ccc(F)cc1	0%
COc1ccc(C(CNC(=O)CN2C(=O)NC3(CC(C)CC(C)(C)C3)C2=O)N2CCOCC2)cc1 (stereo not given)	4%
CCOCCCNc1ncnc2c1[nH]c1ccccc12	0%
COc1cc(C2N=C(c3ccccc3)NO2)cc(Br)c1O (stereo not given)	4%
COc1ccc(Nc2ncnc3c2cnn3-c2ccccc2)cc1OC	1%
CC(=O)c1c(C)oc2ccc(NS(=O)(=O)c3ccc(O)c(C(=O)O)c3)cc12	4%
O=C(NCc1cccs1)c1cc2c(s1)CCCC2	0%

SMILES	inhibition
CCOC(=O)[C@H](CCc1ccccc1)N[C@@H](C)C(=O)N1CCC[C@H]1C(=O)O	0%
O=C(OCc1cc2ccccc2[nH]c1=O)c1ccco1	0%
Cc1ccc(F)cc1NC(=O)c1cccc2nccnc12	1%
COC(=O)Cn1c(=NC(=O)CSCC(=O)Nc2cc(C)on2)sc2ccccc21	0%
c1ccc2c3nnc4n(c-3nc2c1)CCCS4	1%
CCN(CC)C(=O)Oc1ccc(NC(C)=O)cc1	0%
CCOC(=O)C1CCN(Cc2ccc(C(=O)OC)cc2)CC1	1%
Cc1cccc(-c2cc3nc4c(c(N5CCC6(CC5)OCCO6)n3n2)CCCC4)c1	4%
CC(=O)OCCNc1cc(N2CCN(C)CC2)c2noc3c2c1C(=O)c1ccccc1-3	0%
Cc1onc(-c2c(Cl)cccc2Cl)c1C(N)=O	0%
CN(C)CCCN1C(=O)C(=O)/C(=C(/O)c2ccncc2)C1c1cccc(Br)c1 (stereo not given)	1%
CCOC(=O)C1CCCN(C(=O)c2ccc3c(=O)n(CCOC)c(=S)[nH]c3c2)C1 (stereo not given)	2%
C=CCn1c(SC(C)C(=O)NC2(C#N)CCCCC2)nnc1-c1ccc(OC)cc1 (stereo not given)	5%
CC(C)(C)n1nnnc1CN1CCN(C2CCCC2)CC1	3%
CCN(C(=O)Cc1c(C(=O)O)[nH]c2ccccc12)c1cc(OC)ccc1OC	0%
CC(C)n1nc(C(=O)Nc2nc3ccc(S(C)(=O)=O)cc3s2)c2ccccc2c1=O	0%
O=C(Nc1ccc(NC(=O)c2ccco2)nc1)c1cccnc1	0%
O=C(Cc1c(F)cccc1Cl)Nc1ccncc1	6%
Cc1cccc(N(C)C(=O)c2coc(=O)c3ccccc23)c1	0%
Cn1c(SCc2ccccc2)nnc1C1CCCNC1 (stereo not given)	0%

From PubChem BioAssay
